Laboratory results as given in the supplement of paper PMC10849652.
About 7,900 targets were measured; listed, in parts, are those with a hit and a random draw of the rest. About 0.6% of all pairs of compound and target were hits.

How the values were obtained:
Assay in all cases: log2 fold change, soluble protein after heating vs DMSO (PISA); higher = thermal stabilisation; K562 cells, 10 uM, 30 min; active = over 0.2 and 3.5 SD of the protein, either way, in both replicates (recomputed)
[1] = compound: NC(=O)Nc1cc(-c2cccc(F)c2)sc1C(=O)N[C@H]1CCCNC1
Method in brief: (§1)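 K562 cells at 2×10^6 cells/mL were treated for 30 min with 10 μM compound, and aliquots were heated for 3 min over 48°C-58°C before pooling. Extraction used PBS with 0.5% NP-40 at 4°C, and soluble protein was the supernatant after 21,000xg for 90 min, measured by TMTpro 16plex LC-MS/MS with channel sums equalised. Thermal stability values, relative to control samples and from duplicates, are log2 fold changes.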

[2] = compound: NC(=O)c1cnc(N[C@@H]2CCCC[C@@H]2N)nc1Nc1cccc(-n2nccn2)c1
Method in brief: as §1

[3] = compound: NC1(c2ccc(-c3nc4ccn5c(=O)[nH]nc5c4cc3-c3ccccc3)cc2)CCC1
Method in brief: as §1

[4] = compound: NCC(=O)Nc1ccc(-n2nc(C(F)(F)F)cc2-c2ccc3c(ccc4ccccc43)c2)cc1
Method in brief: as §1

entinostat = compound: Nc1ccccc1NC(=O)c1ccc(CNC(=O)OCc2cccnc2)cc1 [entinostat]
Method in brief: as §1

vorinostat = compound: O=C(CCCCCCC(=O)Nc1ccccc1)NO [vorinostat]
Method in brief: as §1

citarinostat = compound: O=C(CCCCCCNC(=O)c1cnc(N(c2ccccc2)c2ccccc2Cl)nc1)NO [citarinostat]
Method in brief: as §1

silmitasertib = compound: O=C(O)c1ccc2c(c1)nc(Nc1cccc(Cl)c1)c1ccncc12 [silmitasertib]
Method in brief: as §1

[5] = compound: c1cc(OCCN2CCCCC2)cc(-c2n[nH]c3ccc(-c4nnc[nH]4)cc23)c1
Method in brief: as §1

entospletinib = compound: c1cn2cc(-c3ccc4cn[nH]c4c3)nc(Nc3ccc(N4CCOCC4)cc3)c2n1 [entospletinib]
Method in brief: as §1

[6] = compound: O=C1NC(=O)C(c2cnc3ccccn23)=C1c1cn2c3c(cc(F)cc13)CN(C(=O)N1CCCCC1)CC2
Method in brief: as §1

Measured: log2 fold change

ORC5 (UniProt O43913)
Chain of UniProt O43913 (O43913 whole entry, looked up): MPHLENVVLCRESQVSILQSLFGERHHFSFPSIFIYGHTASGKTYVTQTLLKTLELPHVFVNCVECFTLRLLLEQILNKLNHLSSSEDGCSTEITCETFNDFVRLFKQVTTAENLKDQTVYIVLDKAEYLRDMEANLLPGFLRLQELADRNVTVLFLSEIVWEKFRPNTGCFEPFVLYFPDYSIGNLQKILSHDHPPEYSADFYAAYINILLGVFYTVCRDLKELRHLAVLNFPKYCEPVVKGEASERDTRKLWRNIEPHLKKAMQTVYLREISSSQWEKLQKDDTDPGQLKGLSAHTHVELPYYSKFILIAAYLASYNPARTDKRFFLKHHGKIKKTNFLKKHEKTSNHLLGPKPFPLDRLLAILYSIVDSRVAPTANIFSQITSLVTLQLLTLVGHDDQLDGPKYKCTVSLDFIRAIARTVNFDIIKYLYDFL
inactive: [1] -0.322 | [2] -0.188 | [3] -0.253 | [4] -0.058 | entinostat -0.101 | vorinostat 0.139 | citarinostat 0.039 | silmitasertib -0.072 | [5] -0.004 | entospletinib 0.012

MLX (UniProt Q9UH92)
Chain of UniProt Q9UH92 (Q9UH92 whole entry, looked up): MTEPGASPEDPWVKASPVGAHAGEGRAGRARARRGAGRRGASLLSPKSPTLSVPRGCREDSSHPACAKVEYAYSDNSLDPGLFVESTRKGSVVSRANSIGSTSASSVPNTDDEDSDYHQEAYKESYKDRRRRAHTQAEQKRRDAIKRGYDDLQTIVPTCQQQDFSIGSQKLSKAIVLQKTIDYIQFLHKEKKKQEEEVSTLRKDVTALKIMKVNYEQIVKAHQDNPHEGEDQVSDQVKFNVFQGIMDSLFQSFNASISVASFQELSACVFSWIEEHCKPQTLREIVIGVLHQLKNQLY
inactive: [1] 0.144 | [2] -0.115 | [3] -0.177 | entinostat 0.005 | vorinostat 0.095 | citarinostat 0.139 | silmitasertib -0.091 | [6] -0.086 | [5] -0.175 | entospletinib -0.17

MPP1 (UniProt Q00013)
Chain of UniProt Q00013 (Q00013 whole entry, looked up): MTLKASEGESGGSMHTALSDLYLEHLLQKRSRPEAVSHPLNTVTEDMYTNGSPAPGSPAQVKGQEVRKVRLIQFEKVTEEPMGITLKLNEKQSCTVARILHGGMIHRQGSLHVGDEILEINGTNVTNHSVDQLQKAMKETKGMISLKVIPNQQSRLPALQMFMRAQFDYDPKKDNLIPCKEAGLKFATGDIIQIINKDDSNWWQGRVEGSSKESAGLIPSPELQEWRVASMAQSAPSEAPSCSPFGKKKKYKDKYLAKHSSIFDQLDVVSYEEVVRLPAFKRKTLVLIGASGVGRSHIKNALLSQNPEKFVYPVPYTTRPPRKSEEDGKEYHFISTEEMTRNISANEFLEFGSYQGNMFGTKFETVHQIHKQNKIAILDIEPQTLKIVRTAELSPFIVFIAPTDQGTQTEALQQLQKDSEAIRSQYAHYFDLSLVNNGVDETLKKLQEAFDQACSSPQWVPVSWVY
inactive: [1] -0.083 | [2] -0.015 | [3] -0.159 | [4] -0.067 | entinostat 0.047 | vorinostat 0.093 | citarinostat 0.036 | silmitasertib 0.022 | [6] 0.027 | [5] -0.059 | entospletinib 0.056

NAT14 (UniProt Q8WUY8)
inactive: [1] 0.038 | [2] -0.135 | [3] -0.108 | [4] -0.33 | entinostat -0.033 | citarinostat 0.04 | silmitasertib 0 | [6] -0.037 | [5] -0.108 | entospletinib 0.007

NPM3 (UniProt O75607)
Chain of UniProt O75607 (O75607 whole entry, looked up): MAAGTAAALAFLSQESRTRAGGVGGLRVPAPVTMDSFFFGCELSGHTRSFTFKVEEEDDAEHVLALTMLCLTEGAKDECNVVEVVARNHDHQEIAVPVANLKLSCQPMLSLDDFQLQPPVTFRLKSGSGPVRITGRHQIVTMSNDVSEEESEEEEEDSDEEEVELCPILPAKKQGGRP
inactive: [1] 0.029 | [2] 0.02 | [3] 0.216 | [4] 0.017 | entinostat -0.019 | vorinostat -0.023 | citarinostat -0.059 | silmitasertib 0.137 | [5] -0.101 | entospletinib 0.008

MPHOSPH8 isoform 2 (UniProt Q99549)
inactive: [1] 0.257 | [2] 0.004 | [3] 0.161 | [4] -0.018 | entinostat -0.191 | silmitasertib -0.083 | [6] 0.189

NIPSNAP2 (UniProt C9J7B1)
inactive: [1] -0.009 | [2] 0.175 | [3] -0.017 | entinostat 0.148 | silmitasertib 0.019

OPHN1 (UniProt O60890)
inactive: [1] 0.073 | [2] -0.134 | [3] -0.056 | entinostat -0.084 | vorinostat 0.128 | citarinostat 0.021 | silmitasertib 0.031 | [6] -0.046 | [5] 0.094 | entospletinib -0.014

NHLRC2 (UniProt Q8NBF2)
inactive: [1] -0.077 | [2] -0.02 | [3] -0.171 | [4] -0.065 | entinostat 0.009 | vorinostat 0.02 | citarinostat -0.007 | silmitasertib 0.009 | [6] -0.063 | [5] -0.015 | entospletinib 0.097

MRPS21 (UniProt P82921)
inactive: [1] -0.009 | [2] 0.137 | [3] -0.003 | [4] 0.095 | entinostat -0.004 | citarinostat 0.07 | silmitasertib -0.156 | [6] 0.024 | [5] -0.05 | entospletinib -0.031

MLST8 (UniProt Q9BVC4)
inactive: [1] 0.064 | [2] -0.201 | [3] -0.182 | [4] -0.082 | entinostat 0.127 | citarinostat 0.043 | silmitasertib 0.105 | [6] -0.03 | [5] -0.025 | entospletinib -0.06

NUMBL (UniProt Q9Y6R0)
Chain of UniProt Q9Y6R0 (Q9Y6R0 whole entry, looked up): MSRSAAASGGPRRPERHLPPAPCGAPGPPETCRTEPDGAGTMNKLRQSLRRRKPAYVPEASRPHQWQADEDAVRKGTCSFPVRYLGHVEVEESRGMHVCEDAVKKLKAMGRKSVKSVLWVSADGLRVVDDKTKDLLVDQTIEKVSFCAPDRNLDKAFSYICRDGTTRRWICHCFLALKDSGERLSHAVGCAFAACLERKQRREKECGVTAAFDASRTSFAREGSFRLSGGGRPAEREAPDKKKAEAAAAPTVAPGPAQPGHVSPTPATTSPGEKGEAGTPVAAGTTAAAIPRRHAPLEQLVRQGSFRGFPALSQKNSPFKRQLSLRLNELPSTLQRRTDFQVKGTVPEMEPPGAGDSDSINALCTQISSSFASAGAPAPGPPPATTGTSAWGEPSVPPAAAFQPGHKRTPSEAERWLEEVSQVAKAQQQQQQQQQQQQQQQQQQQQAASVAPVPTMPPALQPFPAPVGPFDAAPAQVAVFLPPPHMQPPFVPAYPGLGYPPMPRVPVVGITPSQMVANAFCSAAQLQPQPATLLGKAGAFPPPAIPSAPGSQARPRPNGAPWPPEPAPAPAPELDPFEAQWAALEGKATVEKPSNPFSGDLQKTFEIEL
inactive: [1] -0.101 | [2] 0.016 | [3] -0.154 | [4] 0.002 | entinostat 0.01 | vorinostat 0.078 | silmitasertib -0.037 | [6] 0.016

NUP160 (UniProt Q12769)
Chain of UniProt Q12769 (Q12769 whole entry, looked up): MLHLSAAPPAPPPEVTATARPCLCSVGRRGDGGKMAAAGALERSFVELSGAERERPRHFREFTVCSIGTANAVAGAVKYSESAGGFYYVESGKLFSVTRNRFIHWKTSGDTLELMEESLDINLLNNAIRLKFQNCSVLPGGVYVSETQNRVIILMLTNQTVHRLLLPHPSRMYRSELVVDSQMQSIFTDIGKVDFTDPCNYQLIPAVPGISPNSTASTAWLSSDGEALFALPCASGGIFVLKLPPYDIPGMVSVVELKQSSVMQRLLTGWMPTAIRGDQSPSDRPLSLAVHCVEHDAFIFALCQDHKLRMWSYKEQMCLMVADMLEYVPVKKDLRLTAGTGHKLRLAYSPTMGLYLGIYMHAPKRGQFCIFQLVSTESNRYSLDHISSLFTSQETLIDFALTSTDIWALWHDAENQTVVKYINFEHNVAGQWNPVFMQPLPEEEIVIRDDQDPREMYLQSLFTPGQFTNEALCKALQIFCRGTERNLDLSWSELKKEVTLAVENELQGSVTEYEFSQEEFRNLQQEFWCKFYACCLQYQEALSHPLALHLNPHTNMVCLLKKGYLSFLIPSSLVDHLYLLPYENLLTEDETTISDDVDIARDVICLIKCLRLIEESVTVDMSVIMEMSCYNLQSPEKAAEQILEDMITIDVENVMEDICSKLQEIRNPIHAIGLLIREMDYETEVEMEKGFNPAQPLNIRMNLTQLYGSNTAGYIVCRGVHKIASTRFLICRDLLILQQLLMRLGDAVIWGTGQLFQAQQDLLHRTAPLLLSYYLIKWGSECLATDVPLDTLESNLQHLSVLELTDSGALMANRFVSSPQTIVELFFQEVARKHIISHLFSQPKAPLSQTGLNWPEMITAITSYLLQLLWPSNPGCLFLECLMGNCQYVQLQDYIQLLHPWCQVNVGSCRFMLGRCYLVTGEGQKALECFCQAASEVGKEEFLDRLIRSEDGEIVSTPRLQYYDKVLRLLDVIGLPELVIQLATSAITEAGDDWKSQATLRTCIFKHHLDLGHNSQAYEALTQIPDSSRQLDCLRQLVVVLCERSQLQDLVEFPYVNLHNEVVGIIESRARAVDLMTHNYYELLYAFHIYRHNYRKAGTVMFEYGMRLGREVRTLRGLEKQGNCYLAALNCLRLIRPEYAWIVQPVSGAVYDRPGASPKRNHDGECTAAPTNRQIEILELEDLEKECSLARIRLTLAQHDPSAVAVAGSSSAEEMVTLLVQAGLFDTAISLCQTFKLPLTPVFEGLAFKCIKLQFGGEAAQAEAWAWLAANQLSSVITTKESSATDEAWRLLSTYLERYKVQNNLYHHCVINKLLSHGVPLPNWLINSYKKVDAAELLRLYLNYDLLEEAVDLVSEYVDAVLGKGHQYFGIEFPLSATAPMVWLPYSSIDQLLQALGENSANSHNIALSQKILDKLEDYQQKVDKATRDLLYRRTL
inactive: [1] 0.031 | [2] -0.058 | [3] -0.066 | [4] -0.062 | entinostat 0.008 | vorinostat 0.05 | citarinostat 0.018 | silmitasertib 0.075 | [6] 0.021 | [5] -0.09 | entospletinib 0.03

NFYB (UniProt P25208)
Chain of UniProt P25208 (P25208 whole entry, looked up): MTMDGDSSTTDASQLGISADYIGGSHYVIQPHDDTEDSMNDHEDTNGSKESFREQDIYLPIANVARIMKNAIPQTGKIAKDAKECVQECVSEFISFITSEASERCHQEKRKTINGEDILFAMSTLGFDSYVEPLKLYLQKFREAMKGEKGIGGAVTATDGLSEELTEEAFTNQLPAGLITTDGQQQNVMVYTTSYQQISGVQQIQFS
inactive: [1] -0.022 | [2] 0.102 | [3] -0.074 | [4] 0.069 | entinostat -0.001 | vorinostat -0.038 | citarinostat -0.006 | silmitasertib 0.043 | [5] 0.033 | entospletinib 0.04

NUDT1 (UniProt P36639)
inactive: [1] 0.159 | [2] 0.145 | [4] -0.129 | entinostat -0.026 | vorinostat 0.033 | citarinostat -0.073 | silmitasertib -0.091 | [6] 0.791 | [5] 0.572 | entospletinib 0.018
active: [3] 1.01

NME2P1 (UniProt O60361)
inactive: [1] 0.07 | [2] -0.146 | [3] -0.124 | [4] -0.306 | entinostat -0.01 | vorinostat 0.036 | citarinostat -0.114 | silmitasertib 0.048 | [6] -0.011 | [5] -0.161 | entospletinib -0.571

MRFAP1 (UniProt Q9Y605)
Chain of UniProt Q9Y605 (Q9Y605 whole entry, looked up): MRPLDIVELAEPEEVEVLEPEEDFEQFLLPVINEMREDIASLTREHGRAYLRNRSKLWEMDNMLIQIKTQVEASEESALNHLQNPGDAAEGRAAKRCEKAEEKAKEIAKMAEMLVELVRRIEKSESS
inactive: [1] 0.134 | [2] 0.01 | [3] 0.021 | [4] -0.082 | entinostat 0.014 | vorinostat 0.15 | citarinostat 0.133 | silmitasertib -0.019 | [5] -0.028 | entospletinib 0.005

NTMT1 (UniProt Q9BV86)
Chain of UniProt Q9BV86 (Q9BV86 whole entry, looked up): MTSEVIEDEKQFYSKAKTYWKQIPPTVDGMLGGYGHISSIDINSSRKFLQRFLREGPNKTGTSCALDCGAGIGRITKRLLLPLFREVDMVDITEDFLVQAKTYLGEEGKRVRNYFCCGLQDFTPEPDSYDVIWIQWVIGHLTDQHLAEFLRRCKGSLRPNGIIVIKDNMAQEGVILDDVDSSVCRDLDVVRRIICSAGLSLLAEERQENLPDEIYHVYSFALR
inactive: [1] -0.035 | [2] 0.027 | [3] 0.077 | [4] -0.002 | entinostat 0.024 | vorinostat -0.089 | citarinostat -0.069 | silmitasertib -0.028 | [6] -0.029 | entospletinib 0.118

MON1A (UniProt Q86VX9)
Chain of UniProt Q86VX9 (Q86VX9 whole entry, looked up): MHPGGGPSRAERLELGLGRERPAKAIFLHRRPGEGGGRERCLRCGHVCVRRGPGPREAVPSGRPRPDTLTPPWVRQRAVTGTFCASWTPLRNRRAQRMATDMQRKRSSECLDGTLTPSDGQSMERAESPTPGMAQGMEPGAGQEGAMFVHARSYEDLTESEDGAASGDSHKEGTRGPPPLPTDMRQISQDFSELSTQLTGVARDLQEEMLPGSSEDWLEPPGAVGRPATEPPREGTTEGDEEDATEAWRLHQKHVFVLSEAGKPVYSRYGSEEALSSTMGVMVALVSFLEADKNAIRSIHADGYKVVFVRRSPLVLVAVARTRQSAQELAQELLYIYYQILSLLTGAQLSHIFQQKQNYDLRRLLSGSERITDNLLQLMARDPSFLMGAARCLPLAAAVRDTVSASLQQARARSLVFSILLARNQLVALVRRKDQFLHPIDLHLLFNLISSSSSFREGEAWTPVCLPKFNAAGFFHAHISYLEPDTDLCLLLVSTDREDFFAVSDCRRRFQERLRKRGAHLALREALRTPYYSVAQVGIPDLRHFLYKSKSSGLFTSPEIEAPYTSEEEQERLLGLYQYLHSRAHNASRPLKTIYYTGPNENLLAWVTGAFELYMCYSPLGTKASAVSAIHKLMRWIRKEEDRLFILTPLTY
inactive: [1] 0.016 | [3] 0.001 | entinostat -0.005 | vorinostat 0.017 | citarinostat 0.161 | silmitasertib -0.157 | [6] -0.013 | [5] -0.275 | entospletinib 0.041

NUDT6 (UniProt P53370)
active: silmitasertib -0.517
inactive: [3] 0.149 | [4] 0.298 | citarinostat 0.164 | [6] -0.097 | [5] -0.385 | entospletinib 0.127

MYSM1 (UniProt Q5VVJ2)
inactive: [1] -0.205 | entinostat 0.237 | citarinostat 0.564 | [5] 0.174 | entospletinib 0.141

NAP1L1 (UniProt B7Z9C2)
inactive: [2] -0.124 | [3] 0.028 | [4] 0.064 | vorinostat 0.23 | citarinostat 0.068 | silmitasertib 0.001 | [5] 0.179 | entospletinib -0.081

NA, A0A2R8Y3M9
inactive: [1] -0.104 | [2] -0.17 | entinostat -0.011 | vorinostat 0.372

OVCA2 (UniProt Q8WZ82)
inactive: [2] -0.067 | [3] 0.03 | vorinostat 0.08 | citarinostat -0.085 | silmitasertib 0.206 | [5] 0.08 | entospletinib -0.031

MLH1 (UniProt P40692)
inactive: [2] 0.058 | [3] -0.102 | vorinostat -0.042 | silmitasertib -0.017 | [6] -0.098

MSANTD2 (UniProt Q6P1R3)
inactive: [1] -0.041 | [4] -0.065 | entinostat -0.184 | citarinostat -0.124 | [6] 0.004 | [5] 0.16 | entospletinib -0.364

MOB3B (UniProt Q86TA1)
inactive: [2] -0.082 | [3] -0.288 | [4] -0.021 | vorinostat -0.049 | silmitasertib -0.023

NUDT7 (UniProt P0C024)
Chain of UniProt P0C024 (P0C024 whole entry, looked up): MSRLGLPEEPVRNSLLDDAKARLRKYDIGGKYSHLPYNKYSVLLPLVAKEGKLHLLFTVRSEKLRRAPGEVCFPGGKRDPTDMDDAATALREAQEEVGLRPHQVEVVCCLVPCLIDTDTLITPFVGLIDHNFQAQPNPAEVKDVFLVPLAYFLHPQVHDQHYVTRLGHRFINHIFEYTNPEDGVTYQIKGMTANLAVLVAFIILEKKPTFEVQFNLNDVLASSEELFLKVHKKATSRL
inactive: [1] 0.01 | entinostat -0.05 | vorinostat 0.286 | [6] 0.12

NRGN (UniProt Q92686)
Chain of UniProt Q92686 (Q92686 whole entry, looked up): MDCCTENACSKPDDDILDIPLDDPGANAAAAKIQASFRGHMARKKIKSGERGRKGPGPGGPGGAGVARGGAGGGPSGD
inactive: [2] 0.144 | vorinostat -0.231 | [6] -0.215

NA (UniProt B2RBV5)
inactive: [1] 0.06 | [3] -0.055 | entinostat 0.029 | vorinostat 0.045 | citarinostat 0.12 | silmitasertib 0.056 | [6] -0.001 | [5] -0.014 | entospletinib -0.058

NOS1AP (UniProt O75052)
inactive: [3] -0.27 | [4] -0.302 | citarinostat -0.225 | silmitasertib 0.312 | [6] -0.186 | [5] 0.59 | entospletinib -0.337

NDUFA7 (UniProt M0R0N0)
inactive: [1] -0.307 | [4] -0.344 | entinostat -0.063

MYLK (UniProt Q15746)
inactive: [1] -0.063 | [3] -0.064 | [4] -0.21 | entinostat -0.081 | vorinostat -0.059 | citarinostat -0.089 | silmitasertib 0.175 | [5] 0.204 | entospletinib -0.041
